Source: PubChem BioAssay AID504706 (National Center for Advancing Translational Sciences (NCATS), 2011)
Hit rate of the full screen: of about 320,000 compounds, about 200 (0.062%) were called active. Not shown: some 6% with an inconclusive outcome. The call rests on the fitted dose curve; in most records, active means well fitted activation curve with a large enough effect; inconclusive means small, poorly fitted or top-dose-only effect; inactive means no such curve, though single readings can be large or run the other way. Many of the other results were omitted from the sample, so actives are more common in it than they were.

Experiment: qHTS assay for re-activators of p53 using a Luc reporter; further: nearly all actives have a fitted effect of over 45% in size; on activity change, positive = activation: % of control where 0% means no effect
Settings: H1299 p53-A138V BP100-luciferase reporter, luminescence, 24 h; series mostly up to 92.2 µM; activity change, positive = activation: at the top concentration
Source text: The p53 tumor suppressor plays a key role in suppression of tumorigenesis and in human carcinogenesis. It is frequently found inactivated in human cancers, mainly by point mutation. These point mutations are found in a wide variety of human cancers and a majority of them affect the DNA binding domain of the protein. The point mutations either alter native p53 conformation or abolish DNA contact. Additionally, cancer cells with p53 mutations are more resistant to chemo-radiation therapies. In order to find activators to reactivate this important protein, a cell-based screen for p53-dependent luciferase-reporter expression was developed. A p53-null H1299 lung cancer cell line was stably co-transfected with a temperature sensitive p53 mutant, p53-A138V, and a p53-responsive BP100-luciferase reporter. This cell model has previously been characterized in a gene chip profiling experiment for p53 activation. By lowering the culture temperature from 37 deg C (mutant p53 conformation) to 32 deg C (w.t. p53 conformation), a 30-60 fold increase in activation of luciferase activity is observed. At assay temperate, 37 deg C, basal reporter expression is very low and after the addition of detection reagent, a luminescent read-out is carried out. NIH Chemical Genomics Center [NCGC] NIH Molecular Libraries Probe Production Centers Network [MLPCN] MLPCN Grant: DA031088-01A1 Assay Provider (PI): Yi Sung, University of Michigan at Ann Arbor
5ul of 1000 cells per well are dispensed in all wells except column 4, into white solid-bottom TC-treated Kalypsys plates. The cells are kept in Opti-MEM and supplemented with 10% FBS and dispensed using a Multidrop (Thermo). Then using the Kalypsys pin-tool, 23nl of compounds are pinned. The compounds are starting concentration at 10mM, with 1:5 dilution, 4 points, and the control compound nocodazole is pinned in column 1 at 25mM, 1:3 dilution, in duplicate, 25mM nocodazole is pinned in column 2. Please note, all concentrations are working concentrations. 5ul of 1pM purified luciferase enzyme is dispensed using the Kalypsys dispenser in column 4. Plates are incubated for 24 hrs at 37 deg C, 5% CO2, and 95% humidity. Then 4ul of the detection reagent Amplite (ABD Bioquest) is added using the Kalypsys dispenser. Plates are incubated for 10 min at ambient room temperature and are then read on the ViewLux (Perkin Elmer) using a clear filter for a luminescent read-out.
Potency means the concentration at half of the fitted maximal effect.

Structure (SMILES) | activity change, positive = activation | Potency
CN(C)C(=O)CCc1ccc2c3c([nH]c2c1)[C@]1(C)[C@@H](C(=O)N2CCCCC2)C[C@H](CC(=O)NCCC2=CCCCC2)C(=O)N1CC3 | -5.25% (inactive) | 
CC(=O)Nc1ccc(C(=O)/C=C/c2ccc[nH]2)cc1 | 9.7% (inactive) | 
Cc1noc(C)c1S(=O)(=O)N(C)C[C@H]1Oc2c(NC(=O)Nc3ccc4c(c3)OCO4)cccc2C(=O)N([C@H](C)CO)C[C@@H]1C | -4.87% (inactive) | 
O=C(CSc1nc2ccccc2c(=O)n1-c1ccccc1F)N1CCOCC1 | -7.54% (inactive) | 
C[C@H](CO)N1C[C@H](C)[C@@H](CN(C)Cc2ccc(-c3ccccc3)cc2)Oc2ccc(NC(=O)Cn3cnnn3)cc2C1=O | 0.106% (inactive) | 
CC[C@@H](C)[C@@H]1CN([C@@H](C)CN2CCC[C@H]2CN2C(N)=NC[C@H]2C(C)C)C(=N)N1CCc1ccc(Cl)c(Cl)c1 | 1.67% (inactive) | 
COc1ccccc1-c1nnc2n1N=C(c1ccc(OC(F)F)c(OCC3CC3)c1)CS2 | 4.56% (inactive) | 
CC[C@]1(C(=O)OC)[C@H]2C(=O)N(Cc3ccccc3)C(=O)[C@H]2[C@H]2CN=C(SCc3ccc(Cl)cc3)N21 | -2.77% (inactive) | 
C/C(=N\Nc1ncc(Cl)cc1Cl)c1cccs1 | -0.226% (inactive) | 
COc1ccc(/C=C/C(=O)OCC(=O)NC2CCCCCC2)cc1OC | -1.46% (inactive) | 
N#CCCN(C(=O)COC(=O)c1ccc2c(c1)OCCO2)c1ccccc1 | -10.6% (inactive) | 
CC(=NNC(=O)c1ccc2nc[nH]c2c1)c1ccc(Br)cc1 | 5.89% (inactive) | 
O=C1c2ccccc2[C@@H]2C[C@@H](O)[C@H](Nc3ccccc3Cl)CCN12 | 0.658% (inactive) | 
O=C(NOCc1ccccc1)c1cccc([N+](=O)[O-])c1 | 24.5% (inactive) | 
Cc1ccc(NC(=O)C2CCC(C(C)(C)C)CC2)cc1S(=O)(=O)N1CCOCC1 (centres undefined) | 11.4% (inactive) | 
O=C(Nc1cccc(S(=O)(=O)N2CCCCC2)c1)c1cncc(Br)c1 | 0.992% (inactive) | 
Cc1cccc(-c2noc(-c3ccc(F)cc3)n2)c1 |  | 31.6 µM (active)
COc1cc(/C=C2\Oc3ccc(C#Cc4ccc(O)cc4)cc3C2=O)cc(OC)c1 | 14% (inactive) | 
Cc1ccc2c(c1)NC(=O)[C@@]1(C)[C@@H](c3ccccc3)[C@H]3COc4ccc(Cl)cc4[C@@H]3N1C2=O | 0.966% (inactive) | 
Cn1c(-c2ccc(C(F)(F)F)cc2)cc2onc(-c3ccccc3)c2c1=O |  | 22.4 µM (active)
COc1ccccc1C(=O)Nc1ccc(C)c(S(=O)(=O)N2CCCCC2)c1 | -8.11% (inactive) | 

Structure (SMILES) | activity change, positive = activation | Potency
CCCCC[C@@H]1C=C(C(=O)O)[C@H](c2ccc(C#N)cc2)N1S(=O)(=O)c1ccc(C)cc1 | -8.31% (inactive) | 
COc1ccc(C(=O)Nc2cc(S(=O)(=O)N3CCCC3)ccc2Cl)cc1 | -1.71% (inactive) | 
Cc1cc(C(=O)N/N=C\C(Br)=C\c2ccccc2)c(C)o1 |  | 31.6 µM (active)
CSc1ccc(/C=N\NC(=O)CC(=O)NC(C)C)cc1 | 1.21% (inactive) | 
CC(C)(C)OC(=O)C[C@@H]1C/C=C\C[C@H](CC(=O)N[C@@H](CO)Cc2ccccc2)C(=O)N[C@H](Cc2ccccc2)COC1=O | 2.06% (inactive) | 
O=C(COC(=O)c1ccncc1)Nc1ccc2c(c1)OCO2 | 0.759% (inactive) | 
COC(=O)c1ccc(CNC(=O)c2ccc(S(=O)(=O)N3CCCCCC3)cc2)cc1 | -2% (inactive) | 
CC1Sc2ccc(C(=O)NCc3ccccc3Cl)cc2NC1=O (centres undefined) | 0.128% (inactive) | 
CC[C@]12c3[nH]c4cc(CCC(=O)N(C)C)ccc4c3CCN1C(=O)[C@@H](CC(=O)NCc1ccco1)C[C@@H]2C(=O)N1CCN(C(=O)c2ccco2)CC1 | -0.895% (inactive) | 
CNC[C@@H]1Oc2c(NS(C)(=O)=O)cccc2C(=O)N([C@@H](C)CO)C[C@H]1C | 4.35% (inactive) | 
CCCc1nc2ccccc2c(C(=O)OCC(=O)c2ccc3c(c2)NC(=O)CO3)c1CC | 3.69% (inactive) | 
O=C(COc1ccc(F)cc1Br)NCC1COc2ccccc2O1 (centres undefined) | -3.91% (inactive) | 
Cn1c(N)c(C(=O)COC(=O)c2cccc(S(=O)(=O)N3CCOCC3)c2)c(=O)n(C)c1=O | 3.86% (inactive) | 
O=C(C[C@@H]1C/C=C\CCC(=O)OC[C@@H]2CCCN2C1=O)NCCO | -5.06% (inactive) | 
COc1cc2c(-c3ccc4c(c3)OCO4)c(-c3ccsc3)oc(=O)c2cc1OC | 2.64% (inactive) | 
CC(=C/c1ccccc1)/C=N/NC(=O)c1cc(C)oc1C |  | 11.2 µM (active)
CN(Cc1ccc(CNC[C@H]2O[C@@H](n3cnc4c(N)ncnc43)[C@H](O)[C@@H]2O)o1)S(C)(=O)=O | 15.9% (inactive) | 
Nc1ncnc2c1ncn2[C@@H]1O[C@H](CNCc2cccn2-c2nccs2)[C@@H](O)[C@H]1O | 3.16% (inactive) | 
CCNC(=O)CSc1nc(-c2ccccc2)cs1 | 17.9% (inactive) | 
COc1ccc2[nH]c3c(c2c1)CCN1C(=O)C(CC(=O)NCCCN(C)C)C[C@H](C(=O)N2CCOCC2)[C@@]31CCC1CCCC1 (some centres undefined) | -5.21% (inactive) | 
COC(=O)c1ccc(/C=C/c2c(-c3ccc(OC)cc3)sc3ccccc23)cc1 | 1.3% (inactive) | 

Structure (SMILES) | activity change, positive = activation | Potency
CC(C)c1cc(C(=O)N/N=C/C(Br)=C/c2ccccc2)n[nH]1 | -18.6% (inactive) | 
CC1CCCN(c2ccc(C(=O)NCCc3ccccc3)cn2)C1 (centres undefined) |  | 35.5 µM (active)
CCCN=C1N(C)C[C@@H]2[C@@H]3C(=O)N(Cc4ccccc4)C(=O)[C@@H]3[C@](C)(C(=O)OC)N12 | 11.5% (inactive) | 
CC(C)(C)OC(=O)C1=C(CO)CS[C@@H]2[C@H](NC(=O)Cc3ccccc3)C(=O)N12 | 7.32% (inactive) | 
COc1ccc(/C=C(\C#N)c2c[nH]c3ccccc23)cc1 |  | 31.6 µM (active)
CC(C)(C)OC(=O)C[C@H]1C/C=C\C[C@@H](CC(=O)N[C@H](CO)Cc2ccccc2)C(=O)NC[C@@H](c2ccccc2)OC1=O | 2.82% (inactive) | 
O=C(Cn1cc(C(F)(F)F)ccc1=O)Nc1ccc2c(c1)OCCO2 | -1.81% (inactive) | 
O=C(Nc1cccnc1Cl)c1cc(-c2ccccc2O)on1 | 23.1% (inactive) | 
O=C(COC(=O)CSc1ccccc1)Nc1ccc(F)cc1F | -3.41% (inactive) | 
Cc1onc(-c2ccccc2)c1C(=O)N1CCN(S(=O)(=O)c2ccccc2C(F)(F)F)CC1 | 14.4% (inactive) | 
COc1ccc(CNC(=O)C[C@H]2C[C@H](C(=O)N3CCOCC3)[C@@]3(C)c4[nH]c5cc(CCC(=O)N(C)C)ccc5c4CCN3C2=O)cc1OC | 12.8% (inactive) | 
O=S(=O)(c1cccs1)N1CCN(CCOc2ccccc2)CC1 | -4.44% (inactive) | 
Cc1ccc(S(=O)(=O)N2C[C@@H]3CCCC[C@@H]3[C@@H](C)[C@H]2c2cn(Cc3ccccc3)c3ccc(F)cc23)cc1 | 10% (inactive) | 
Cc1ccc(C(=O)COC(=O)c2cccc(N3C(=O)c4c(C)nc5ccccc5c4C3=O)c2)cc1C |  | 35.5 µM (active)
O=C(/C=C/c1ccc(Cl)c([N+](=O)[O-])c1)c1ccc(O)cc1 | -13.6% (inactive) | 
C#CCOCCOCCOCCNc1nc(N2CCN(C(=O)[C@H](CCCN=C(N)N)n3cc(C(N)[C@@H](C)CC)nn3)CC2)nc(N2CCN(C(=O)[C@H](CO)n3cc([C@@H](N)C(C)C)nn3)CC2)n1 (some centres undefined) | 0.362% (inactive) | 
COc1cc(OC)c(C(=O)NNC(=O)c2ccccc2-n2cccc2)cc1OC | -0.521% (inactive) | 
CCC(CO)Oc1cc(NCc2ccccc2)c2ncn(C3CCCC3)c2c1 (centres undefined) | -0.676% (inactive) | 
COC(=O)[C@]1(C)N[C@H](CN(C)C(=O)c2ccc(C(C)(C)C)cc2)[C@@H]2C(=O)N(C)C(=O)[C@@H]21 | 0.555% (inactive) | 
Cc1ccc(NS(=O)(=O)c2ccc(C(C)C)cc2)cc1S(=O)(=O)N1CCOCC1 | -4.53% (inactive) | 
O=C(NCC#CCSc1nnc(-c2cccc3ccccc23)o1)c1cccs1 | 4.19% (inactive) | 

Structure (SMILES) | activity change, positive = activation | Potency
Cc1nn(-c2ccccc2)c(Cl)c1C(=O)Nc1ccccc1 | 10% (inactive) | 
COc1ccc(C(=O)COC(=O)CN2C(=O)C3CC=CCC3C2=O)c(OC)c1 (centres undefined) | -10.4% (inactive) | 
COc1ccc(-c2nn(-c3ccccc3)cc2/C=N/Nc2ccccn2)cc1OC | 0.301% (inactive) | 
O=C(NCCC(=O)N1O[C@@H]2C=C[C@H]1C2)OCC1c2ccccc2-c2ccccc21 | -4.81% (inactive) | 
CN(C(=O)c1cccc(NC(=O)Cc2cccc([N+](=O)[O-])c2)c1)C1CCCCC1 | -1.26% (inactive) | 
CCCc1cc(=O)[nH]c(SCC(=O)Nc2ccc(C(=O)Nc3ccccc3OC)cc2)n1 | -10.1% (inactive) | 
CC(C)n1cnc2c(NCc3ccccc3)cc(N[C@@H](CO)Cc3ccccc3)cc21 | -14.8% (inactive) | 
COc1ccc(C(C(O)C(=O)c2c[nH]c3ccccc23)N2CCN(c3ccccc3)CC2)cc1 (centres undefined) | -0.0809% (inactive) | 
C=CCC[C@@H](Cc1ccc(F)cc1)C(=O)O[C@H](CNC(=O)[C@H](CC=C)CC(=O)N(CCO)Cc1ccccc1)c1ccccc1 | 2.56% (inactive) | 
O=C1N[C@@H](c2ccccc2)COC(=O)[C@H](Cc2ccc(F)cc2)C/C=C\C[C@@H]1CC(=O)N(CCO)Cc1ccccc1 | -3.96% (inactive) | 
Cc1cc(NC(=O)CSCC(=O)NC(C)c2ccccc2)no1 (centres undefined) | -1.81% (inactive) | 
CC(C)N(C(=O)[C@H]1C[C@H](CC(=O)NC(C)(C)C)C(=O)N2CCc3c([nH]c4ccc(Cl)cc34)[C@]12C)C(C)C | -11.8% (inactive) | 
C[C@H](CO)N1C[C@H](C)[C@H](CN(C)C(=O)Nc2ccc(C(F)(F)F)cc2)Oc2c(NC(=O)c3ccncc3)cccc2C1=O | -2.92% (inactive) | 
Brc1ccc(-c2noc(-c3ccccc3)n2)o1 | 24.1% (inactive) | 
C=CCC[C@@H](Cc1ccc(F)cc1)C(=O)OC[C@@H](C)NC(=O)[C@H](CC=C)CC(=O)N(CCO)Cc1ccccc1 | -7.01% (inactive) | 
CC(=O)Nc1ccc(S(=O)(=O)Nc2ccc(N3CCCCC3)cc2)cc1 | 7.31% (inactive) | 
CCOC(=O)C1=C(C)N(C[C@@H]2CC[C@@H](Cc3ccc(-c4ccccc4)cc3)O2)C(=O)NC1c1ccc([N+](=O)[O-])cc1 (some centres undefined) | -4.21% (inactive) | 
Oc1ccc(Br)cc1/C=N/Nc1ccccn1 |  | 28.2 µM (active)
Cc1ccc(S(=O)(=O)Nc2ccc3c(c2)C(=O)N([C@H](C)CO)C[C@@H](C)[C@@H](CN(C)C(=O)Nc2cccc4ccccc24)O3)cc1 | -4.09% (inactive) | 
O=C(CSc1ncn[nH]1)Nc1nc(-c2cccc([N+](=O)[O-])c2)cs1 | 12.9% (inactive) | 
COc1ccc(CNC(=O)C[C@H]2C[C@H](C(=O)N3CCOCC3)[C@@]3(CCC4CCCC4)c4[nH]c5ccc(Cl)cc5c4CCN3C2=O)cc1OC | 5.3% (inactive) | 
